Out of some 5,500 compounds screened, about 2,000 (36%) were called active. About 18% were inconclusive and are not listed. The list shows a part of the results. Unmarked numbers belong to inactive results. No stated cut-off is given here; in the data, active means normalized growth mostly below about 0.91 (no sharp cut-off); inconclusive means no clear call, values can overlap the other calls; inactive means mostly above about 0.92.
Assay: chemical genetic growth profiling, strain panel (AID 1159580);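 further: tested at 20 µM; growth read once vehicle control cultures reached saturation at 30 °C; 1 = growth at the plate median or of vehicle wells; lower values mean less growth of the strain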
Details: growth OD
[1] = S. cerevisiae deletion strains, locus YAL013W, strain DEP1, hits give low values
[2] = S. cerevisiae deletion strains, locus YBR229C, strain ROT2, hits give low values
[3] = S. cerevisiae deletion strains, locus YDL101C, strain DUN1, hits give low values
[4] = S. cerevisiae deletion strains, locus YDR150W, strain NUM1, hits give low values
[5] = S. cerevisiae deletion strains, locus YEL061C, strain CIN8, hits give low values
[6] = S. cerevisiae deletion strains, locus YGR078C, strain PAC10, hits give low values
[7] = S. cerevisiae deletion strains, locus YHR030C, strain SLT2, hits give low values
[8] = S. cerevisiae deletion strains, locus YHR087W, strain rtc3, hits give low values
[9] = S. cerevisiae deletion strains, locus YJR043C, strain POL32, hits give low values
[10] = S. cerevisiae deletion strains, locus YJR075W, strain HOC1, hits give low values
[11] = S. cerevisiae deletion strains, locus YLR039C, strain RIC1, hits give low values
[12] = S. cerevisiae deletion strains, locus YLR058C, strain SHM2 (second series), hits give low values
[13] = S. cerevisiae deletion strains, locus YLR085C, strain ARP6, hits give low values
[14] = S. cerevisiae deletion strains, locus YLR262C, strain YPT6, hits give low values
[15] = S. cerevisiae deletion strains, locus YML094W, strain GIM5, hits give low values
[16] = S. cerevisiae deletion strains, locus YMR219W, strain ESC1, hits give low values
[17] = S. cerevisiae deletion strains, locus YMR263W, strain SAP30, hits give low values
[18] = S. cerevisiae deletion strains, locus YNL153C, strain GIM3, hits give low values
[19] = S. cerevisiae deletion strains, locus YNL298W, strain CLA4 (second series), hits give low values
[20] = S. cerevisiae deletion strains, locus YNL322C, strain KRE1, hits give low values
[21] = S. cerevisiae deletion strains, locus YNR030W, strain Alg12, hits give low values
[22] = S. cerevisiae deletion strains, locus YOL006C, strain TOP1, hits give low values
[23] = S. cerevisiae deletion strains, locus YPL055C, strain LGE1, hits give low values
[24] = S. cerevisiae deletion strains, locus YPL241C, strain CIN2, hits give low values
[25] = S. cerevisiae deletion strains, locus YPR135W, strain CTF4, hits give low values
[26] = S. cerevisiae strains, strain wild type, hits give low values
[27] = S. cerevisiae deletion strains, locus YJL187C, strain SWE1, hits give low values

Cc1cc(C(F)(F)F)n2nc(-c3ccc(C(C)(C)C)cc3)cc2n1
normalized growth [1]: 0.996 | normalized growth [2]: 1.02 | normalized growth [3]: 0.983 | normalized growth [4]: 0.965 | normalized growth [5]: 0.993 | normalized growth [6]: 1.01 | normalized growth [7]: 0.963 | normalized growth [8]: 1.01 | normalized growth [9]: 1.01 | normalized growth [10]: 0.994 | normalized growth [11]: 0.965 | normalized growth [12]: 1 | normalized growth [13]: 0.899 | normalized growth [14]: 0.964 | normalized growth [15]: 0.958 | normalized growth [16]: 0.999 | normalized growth [17]: 1.05 | normalized growth (S. cerevisiae deletion strains, locus YMR307W, strain GAS1, hits give low values): 0.868 | normalized growth [18]: 1.01 | normalized growth [19]: 0.98 | normalized growth [20]: 0.988 | normalized growth [21]: 0.976 | normalized growth [22]: 0.984 | normalized growth [23]: 1.06 | normalized growth [24]: 0.902 | normalized growth [25]: 1.08 | normalized growth [26]: 0.986

FC(F)(F)c1cc(-c2ccco2)nc2cc(-c3ccco3)nn12
normalized growth [1]: 0.869 (active) | normalized growth [2]: 0.908 (active) | normalized growth (S. cerevisiae deletion strains, locus YCL061C, strain MRC1, hits give low values): 0.98 | normalized growth [3]: 0.972 | normalized growth [4]: 0.889 | normalized growth [5]: 0.97 | normalized growth [6]: 0.958 | normalized growth [7]: 0.722 | normalized growth [8]: 0.935 | normalized growth [27]: 0.973 | normalized growth [9]: 0.881 (active) | normalized growth [10]: 0.903 | normalized growth [11]: 0.729 (active) | normalized growth [12]: 0.96 | normalized growth [13]: 0.829 | normalized growth [14]: 0.883 | normalized growth [15]: 0.889 | normalized growth [16]: 1 | normalized growth [17]: 0.899 (active) | normalized growth [18]: 0.949 | normalized growth [19]: 0.859 | normalized growth [20]: 0.997 | normalized growth [21]: 0.798 (active) | normalized growth [23]: 0.851 | normalized growth [24]: 0.844 (active) | normalized growth [25]: 0.594 (active) | normalized growth [26]: 0.988

FC(F)(F)c1cc(-c2ccc(Cl)cc2)nc2cc(C3CC3)nn12
normalized growth [1]: 1.03 | normalized growth [2]: 1.01 | normalized growth [3]: 1.03 | normalized growth [4]: 0.99 | normalized growth [5]: 1 | normalized growth [6]: 1.03 | normalized growth [7]: 1.16 | normalized growth [8]: 1.02 | normalized growth [27]: 1.01 | normalized growth [9]: 1.04 | normalized growth [10]: 1.01 | normalized growth [11]: 1.01 | normalized growth [12]: 1.02 | normalized growth [13]: 1.05 | normalized growth [14]: 1.06 | normalized growth [15]: 1.02 | normalized growth [16]: 1.01 | normalized growth [17]: 1.01 | normalized growth [18]: 1.02 | normalized growth [19]: 1.05 | normalized growth [20]: 1.02 | normalized growth [21]: 1.01 | normalized growth [22]: 1.08 | normalized growth [23]: 1.03 | normalized growth [24]: 1.02 | normalized growth [25]: 1.15 | normalized growth [26]: 0.997

FC(F)(F)c1c2c(nc3cc(-c4ccco4)nn13)CCC2
normalized growth (S. cerevisiae deletion strains, locus YAR019C, strain CDC15, hits give low values): 0.965 | normalized growth (S. cerevisiae deletion strains, locus YBL105C, strain PKC1, hits give low values): 0.973 | normalized growth (S. cerevisiae deletion strains, locus YBR135W, strain CKS1, hits give low values): 0.964 | normalized growth (S. cerevisiae deletion strains, locus YBR136W, strain MEC1, hits give low values): 0.971 | normalized growth (S. cerevisiae deletion strains, locus YBR160W, strain CDC28, hits give low values): 0.975 | normalized growth (S. cerevisiae deletion strains, locus YDL017W, strain CDC7, hits give low values): 0.971 | normalized growth (S. cerevisiae deletion strains, locus YDL028C, strain MPS1, hits give low values): 0.971 | normalized growth [3]: 0.967 | normalized growth (S. cerevisiae deletion strains, locus YDL108W, strain KIN28, hits give low values): 0.967 | normalized growth (S. cerevisiae deletion strains, locus YDL132W, strain cdc53, hits give low values): 0.96 | normalized growth (S. cerevisiae deletion strains, locus YDL214C, strain PRR2, hits give low values): 0.9 | normalized growth (S. cerevisiae deletion strains, locus YDR052C, strain DBF4, hits give low values): 0.966 | normalized growth (S. cerevisiae deletion strains, locus YDR054C, strain cdc34, hits give low values): 0.952 | normalized growth (S. cerevisiae deletion strains, locus YDR226W, strain ADK1, hits give low values): 0.968 | normalized growth (S. cerevisiae deletion strains, locus YDR477W, strain SNF1, hits give low values): 0.882 | normalized growth (S. cerevisiae deletion strains, locus YER123W, strain YCK3, hits give low values): 0.858 | normalized growth (S. cerevisiae deletion strains, locus YER133W, strain GLC7, hits give low values): 0.912 | normalized growth (S. cerevisiae deletion strains, locus YFL009W, strain cdc4, hits give low values): 0.968 | normalized growth (S. cerevisiae deletion strains, locus YFL029C, strain CAK1, hits give low values): 0.96 | normalized growth (S. cerevisiae deletion strains, locus YFR003C, strain YPI1, hits give low values): 0.976 | normalized growth (S. cerevisiae deletion strains, locus YFR019W, strain FAB1, hits give low values): 0.959 | normalized growth (S. cerevisiae deletion strains, locus YFR028C, strain CDC14, hits give low values): 0.969 | normalized growth (S. cerevisiae deletion strains, locus YGR040W, strain KSS1, hits give low values): 0.875 | normalized growth (S. cerevisiae deletion strains, locus YGR052W, strain FMP48, hits give low values): 0.942 | normalized growth (S. cerevisiae deletion strains, locus YGR092W, strain DBF2, hits give low values): 0.815 | normalized growth [7]: 0.702 (active) | normalized growth (S. cerevisiae deletion strains, locus YHR079C, strain IRE1, hits give low values): 0.891 | normalized growth (S. cerevisiae deletion strains, locus YHR082C, strain KSP1, hits give low values): 0.896 | normalized growth (S. cerevisiae deletion strains, locus YHR205W, strain SCH9, hits give low values): 0.825 | normalized growth (S. cerevisiae deletion strains, locus YIL147C, strain SLN1, hits give low values): 0.971 | normalized growth (S. cerevisiae deletion strains, locus YJL095W, strain BCK1, hits give low values): 0.819 | normalized growth (S. cerevisiae deletion strains, locus YJL128C, strain PBS2, hits give low values): 0.92 | normalized growth (S. cerevisiae deletion strains, locus YJL157C, strain FAR1, hits give low values): 0.869 | normalized growth (S. cerevisiae deletion strains, locus YJR016C, strain ILV3, hits give low values): 0.973 | normalized growth (S. cerevisiae deletion strains, locus YJR066W, strain TOR1 (second series), hits give low values): 0.987 | normalized growth (S. cerevisiae deletion strains, locus YJR066W, strain TOR1, hits give low values): 0.833 | normalized growth (S. cerevisiae deletion strains, locus YKL048C, strain ELM1, hits give low values): 0.941 | normalized growth (S. cerevisiae deletion strains, locus YKL067W, strain YNK1, hits give low values): 0.879 | normalized growth (S. cerevisiae deletion strains, locus YKL101W, strain HSL1, hits give low values): 0.928 | normalized growth (S. cerevisiae deletion strains, locus YKL193C, strain SDS22, hits give low values): 0.959 | normalized growth (S. cerevisiae deletion strains, locus YKL203C, strain TOR2, hits give low values): 0.901 | normalized growth (S. cerevisiae deletion strains, locus YLR113W, strain HOG1, hits give low values): 0.802 (active) | normalized growth (S. cerevisiae deletion strains, locus YLR133W, strain CKI1, hits give low values): 0.884 | normalized growth (S. cerevisiae deletion strains, locus YLR403W, strain SFP1, hits give low values): 0.855 | normalized growth (S. cerevisiae deletion strains, locus YML070W, strain DAK1, hits give low values): 0.906 | normalized growth (S. cerevisiae deletion strains, locus YMR001C, strain CDC5, hits give low values): 0.966 | normalized growth (S. cerevisiae deletion strains, locus YMR205C, strain PFK2 (second series), hits give low values): 0.891 | normalized growth (S. cerevisiae deletion strains, locus YMR277W, strain FCP1, hits give low values): 0.963 | normalized growth (S. cerevisiae deletion strains, locus YNL006W, strain LST8, hits give low values): 0.97 | normalized growth (S. cerevisiae deletion strains, locus YNL020C, strain ARK1, hits give low values): 0.851 | normalized growth (S. cerevisiae deletion strains, locus YNL161W, strain CBK1, hits give low values): 0.974 | normalized growth (S. cerevisiae deletion strains, locus YNL183C, strain NPR1, hits give low values): 0.816 | normalized growth (S. cerevisiae deletion strains, locus YNL207W, strain RIO2, hits give low values): 0.96 | normalized growth (S. cerevisiae deletion strains, locus YNL222W, strain SSU72, hits give low values): 0.97 | normalized growth (S. cerevisiae deletion strains, locus YNL307C, strain MCK1 (second series), hits give low values): 0.861 | normalized growth (S. cerevisiae deletion strains, locus YOL078W, strain AVO1, hits give low values): 0.961 | normalized growth (S. cerevisiae deletion strains, locus YOL136C, strain PFK27, hits give low values): 0.884 | normalized growth (S. cerevisiae deletion strains, locus YOR061W, strain CKA2, hits give low values): 0.865 | normalized growth (S. cerevisiae deletion strains, locus YOR119C, strain RIO1, hits give low values): 0.921 | normalized growth (S. cerevisiae deletion strains, locus YOR231W, strain MKK1, hits give low values): 0.883 | normalized growth (S. cerevisiae deletion strains, locus YOR329C, strain SCD5, hits give low values): 0.976 | normalized growth (S. cerevisiae deletion strains, locus YPL031C, strain PHO85, hits give low values): 0.869 | normalized growth (S. cerevisiae deletion strains, locus YPL153C, strain RAD53, hits give low values): 0.889 | normalized growth (S. cerevisiae deletion strains, locus YPL204W, strain HRR25, hits give low values): 0.87 | normalized growth (S. cerevisiae deletion strains, locus YPL209C, strain IPL1, hits give low values): 0.972 | normalized growth (S. cerevisiae deletion strains, locus YPL256C, strain CLN2, hits give low values): 0.891 | normalized growth (S. cerevisiae deletion strains, locus YPR025C, strain CCL1, hits give low values): 0.968 | normalized growth (S. cerevisiae deletion strains, locus YPR106W, strain ISR1, hits give low values): 0.959 | normalized growth (S. cerevisiae deletion strains, locus YPR111W, strain DBF20, hits give low values): 0.958 | normalized growth (S. cerevisiae deletion strains, strain NNK1, hits give low values): 0.959 | normalized growth (S. cerevisiae deletion strains, strain TSCII, hits give low values): 0.969
